Results on nine compounds are retold here after PubChem BioAssay (NCI).

Compounds without any hit were thinned out: in the full panel of roughly 83,000, 20% have a hit.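 Compound tested at a single concentration for 48 hours in 96-well plates; a percent growth value below 10 was scored as active.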 A number with no mark means an inactive call. Active and inactive are the calls of the source.

Common to all, as to test: NCI-60 one-dose screen, 48 h (100 = growth as untreated, 0 = no growth, -100 = all killed)
Common to all, as to conditions: 10 µM unless noted

Assay [1] relates to NCI-H23 lung.
The test system of assay [2] is NCI-H226 lung.
The subject of assay [3] is HOP-62 NSCLC.
In assay [4] the test system is NCI-H460 lung.
In assay [5] the test system is HOP-92 NSCLC.
Assay [6] deals with NCI-H522 lung.
Assay [7] has as its system A549/ATCC NSCLC.
For assay [8], the system named is 786-0 renal.
Assay [9] relates to COLO 205 colon.
In assay [10] the test system is K-562 leukemia.
For assay [11], the system named is MALME-3M melanoma.
Assay [12] concerns MDA-MB-231 breast.
The test system of assay [13] is RXF 393 renal.
The test system of assay [14] is SF-268 CNS.
Assay [15] has as its system SF-295 CNS.
Assay [16] relates to SF-539 CNS.
Assay [17] concerns UACC-257 melanoma.
Assay [18] deals with M14 melanoma.
The subject of assay [19] is DU-145 prostate.

Turning to `COC(=O)C1=C(C)C(=O)CC1`, the growth in assay [1] was 120%; in assay [2], 109%; in [3], 114%; in [4], 118%; in [5], 113%; in assay [6], 101%. For the same compound, the growth in assay [7] was 112%; in assay [8] it was 108%; in assay [9], 141%; in assay [10] it was 96.1%; in [11] it was 137%; in assay [12], 102%. In addition, the growth in assay [13] is 143%; in assay [14], 111%; in assay [15], 135%; in [16] it was 109%; in [17], 110%; in [18], 105%.
`CC(=O)c1cccc(O)c1`: the growth in [1] was 96.6%; in [2], 103%; in assay [3], 93%; in assay [4], 105%; in assay [5], 103%; in assay [6] it was 88.9%. The growth is 98.9% in assay [7]; 96% in assay [8]; 110% in assay [9]; 105% in assay [19]; 103% in [10]; 104% in assay [12]. The growth in [13] was 112%; in assay [14] it was 97.1%; in [15], 101%; in [16] it was 98%; in assay [17], 99.3%; in assay [18], 99.6%.
As to `CNc1ccccc1C(N)=O`, the growth was 99% in assay [1]; 103% in assay [2]; 95.9% in assay [3]; 108% in assay [4]; 110% in assay [5]; 98.1% in assay [6]. The growth was 97.4% in assay [7]; 101% in assay [8]; 115% in [9]; 107% in [19]; 108% in assay [10]; 97.9% in assay [11]. Further, the growth is 98.1% in assay [13]; 100% in [14]; 95.5% in assay [15]; 97.6% in assay [16]; 98.4% in [17]; 96.2% in assay [18].
In the case of `Cc1ccc(S(=O)(=O)CCCl)cc1`, the growth is 102% in assay [1]; 108% in assay [2]; 112% in assay [3]; 105% in assay [4]; 76.1% in assay [5]; 113% in [6]. The growth in assay [7] is 89.5%; in assay [8], 108%; in assay [9], 120%; in assay [19] it was 112%; in [10], 95.6%; in assay [11] it was 117%. In addition, the growth in assay [12] was 117%; in assay [13] it was 100%; in assay [14], 93.8%; in assay [15] it was 111%; in assay [16] it was 100%; in [17] it was 100%. Besides, the growth in [18] was 104%.
For the compound `OC(CBr)CCBr` (stereo unspecified), the growth was 105% in assay [1]; 110% in assay [2]; 97.2% in assay [3]; 102% in [4]; 102% in assay [5]; 96.5% in assay [6]. Besides, the growth is 90.8% in assay [7]; 103% in assay [8]; 105% in assay [9]; 110% in assay [19]; 100% in assay [10]; 85.6% in assay [11]. Moreover, the growth in [12] was 104%; in assay [13] it was 109%; in assay [14], 104%; in assay [15] it was 94%; in assay [16] it was 96.3%; in assay [17], 87.8%. Further, in [18], the growth is 104%.
Take `Cc1cc(NC(=O)c2ccccc2)c(Cl)cc1N`: the growth in assay [1] was 98.6%; in [2], 97.1%; in assay [3], 96.7%; in [4], 99.9%; in assay [5], 106%; in [6] it was 79.5%. Also, the growth in [7] is 99.4%; in [8], 92.1%; in [9], 129%; in assay [19], 126%; in assay [10], 98.8%; in [11], 103%. Besides, the growth in assay [12] is 96%; in [13], 124%; in assay [14], 114%; in assay [15], 94%; in assay [16], 95.5%; in [17], 100%. Moreover, the growth in assay [18] is 95.8%.
As to `CC(=O)N=c1ccc2nc3c(cc(N)c4ccccc43)oc-2c1`, the growth is -27.8% (active) in assay [1]; 80.4% in assay [2]; 1.21% (active) in assay [3]; -56.9% (active) in assay [5]; -78.1% (active) in [6]; 11.2% in [7]. Also, the growth was -43.8% (active) in assay [8]; -84.6% (active) in assay [9]; -96% (active) in assay [19]; -55.7% (active) in assay [10]; -67.3% (active) in assay [11]; -9.2% (active) in assay [12]. Besides, the growth in assay [13] is 14%; in assay [14] it was -11.1% (active); in [15], -65.7% (active); in assay [16], -71.2% (active); in assay [17], -81.5% (active); in [18], -68.8% (active).
As for `OCCNc1ccccc1`, the growth in assay [1] was 95.6%; in assay [2], 97.7%; in assay [3] it was 105%; in [4], 106%; in assay [5], 92.7%; in [6], 99.5%. Besides, the growth in [7] is 103%; in assay [8], 99.9%; in [9] it was 107%; in assay [19], 103%; in assay [10], 104%; in assay [11] it was 102%. The growth in assay [12] was 104%; in assay [13], 109%; in assay [14], 97.2%; in assay [15], 108%; in assay [16] it was 95.9%; in [17], 108%. The growth in assay [18] was 97.8%.
Turning to `CCN(C(C)=O)c1ccc([N+](=O)[O-])cc1`, the growth in [1] is 101%; in [2], 99.3%; in assay [3] it was 95.4%; in assay [4] it was 104%; in assay [5] it was 98.7%; in assay [6], 104%. Further, the growth was 91.8% in assay [7]; 102% in assay [8]; 110% in assay [9]; 110% in assay [19]; 107% in assay [10]; 101% in assay [11]. In addition, the growth is 106% in assay [13]; 103% in [14]; 108% in assay [15]; 109% in [16]; 94.9% in assay [17]; 113% in assay [18].
